Assay outcomes as filed in PubChem.
The entries come from a sample that favours hits as a whole.
ST2 IL33 inh – IL1RL1 inhibition | AID 1259354 | inhibition, % for hits at 17 µM | AlphaLISA ST2-Fc/biotin-IL-33 interaction, 1 h | Q01638 | 78,000 tested, 2.3% active; in the data active means inhibition above about 30%
Target sequence (Q01638 whole entry, looked up): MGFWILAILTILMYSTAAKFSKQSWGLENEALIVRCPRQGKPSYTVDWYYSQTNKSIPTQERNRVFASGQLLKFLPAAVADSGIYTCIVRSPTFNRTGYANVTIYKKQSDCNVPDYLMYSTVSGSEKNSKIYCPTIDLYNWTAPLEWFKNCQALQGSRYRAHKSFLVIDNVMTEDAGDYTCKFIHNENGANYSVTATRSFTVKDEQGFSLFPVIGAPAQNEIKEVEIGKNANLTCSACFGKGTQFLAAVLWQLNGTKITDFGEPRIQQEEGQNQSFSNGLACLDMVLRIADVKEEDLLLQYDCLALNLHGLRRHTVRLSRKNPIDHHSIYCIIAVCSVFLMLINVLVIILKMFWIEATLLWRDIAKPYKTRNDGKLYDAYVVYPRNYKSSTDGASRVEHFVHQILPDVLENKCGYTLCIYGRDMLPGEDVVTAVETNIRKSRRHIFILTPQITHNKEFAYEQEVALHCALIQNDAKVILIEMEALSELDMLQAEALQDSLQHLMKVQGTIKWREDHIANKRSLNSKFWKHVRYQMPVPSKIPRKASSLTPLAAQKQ
* hit, by the source's call; i = inactive; ! = not active in a repeat.

SMILES	ST2 IL33 inh
O=C(Nc1nccs1)C(Cc1ccccc1)N1C(=O)c2ccccc2C1=O (configuration not stated)	i
O=C(O)C[C@@H]1CCN(C(=O)Cc2cccs2)C[C@@H]1CCN1CCOCC1	54%*
Cc1ccc(N2C(=O)C3CC=CC(C)C3C2=O)cc1C (configuration not stated)	i
O=C1CSC(c2cccc(Cl)c2Cl)N1c1ccccn1 (configuration not stated)	i
c1ccc(CN2CC[C@H](c3nnc(-c4cccnc4)o3)C2)cc1	34%*
CCCc1cc2c(-c3ccccc3)cc(=O)oc2cc1O	i
Cc1ccc(C=Nc2ccc(Br)cc2)cc1	i
NC(=O)Cn1c(=O)n(CCCC(=O)NCc2ccco2)c(=O)c2sccc21	i
CSc1ccccc1NC(=O)CCC(=O)N1C[C@@H]2CC[C@H]1C2	i
Cc1nn(Cc2c(Cl)cccc2Cl)c(C)c1NC(=O)CCCn1nc([N+](=O)[O-])cc1C	i
CCN(CC)CC(=O)Nc1c(C(=O)c2ccccc2)oc2ccccc12	43%*
Cc1ccc(C2=NN(C(=O)CCC(=O)O)C(c3ccc(Br)cc3)C2)cc1 (configuration not stated)	38%*!
N#Cc1nc(COc2ccccc2Cl)oc1N1CCC(C(N)=O)CC1	i
CCCCN(CCCC)S(=O)(=O)c1cccc2nonc12	31%*
N#C/C(=C\Nc1cccc(C(F)(F)F)c1)c1nc(-c2cc3ccccc3oc2=O)cs1	i
N=C1S/C(=C\c2ccc(N3CCOCC3)cc2)C(=O)N1c1ccc(Br)cc1	32%*
Cn1c(=O)n(C)c2cc(N=Cc3cccc([N+](=O)[O-])c3)ccc21	i
O=C(c1cc(CN2CCC(O)CC2)on1)N1CC=C(c2ccccc2)CC1	i
O=C1c2cccc([N+](=O)[O-])c2C(=O)N1C1C(=O)N(c2ccc(Cl)cc2)C1c1ccc(F)cc1 (configuration not stated)	41%*
O[C@@H]1C[C@@H](c2nc(-c3ccc(OC(F)(F)F)cc3)no2)N(Cc2ccccc2)C1	i
Oc1ccc(CN2CC[C@@H](N3CCN(CCc4ccccc4)CC3)[C@H](O)C2)cc1Cl	i
COc1cc([N+](=O)[O-])cc(CN2CCN(c3cc(C)ccc3C)CC2)c1O	41%*
Cc1ccccc1-c1nsc(SCC(=O)Nc2ccc3c(c2)OCCO3)n1	i
CCc1ccc(-c2ccc(Br)cc2)nc1	i
Cc1ccc2ccc(C(Nc3ccccn3)c3cccnc3)c(O)c2n1 (configuration not stated)	i
SMILES	ST2 IL33 inh
O=[N+]([O-])c1ccc(N2CCN(c3nc(N4CCN(CCO)CC4)nc4ccccc34)CC2)cc1	31%*
N#C/C(=C\c1ccc(Br)cc1)c1nc(C2CC2)cs1	49%*
COc1ccnc(N2C[C@@H]3C[C@H](C2)[C@@H]2CCCC(=O)N2C3)n1	i
CC(C)(C)c1ccc(C(=O)Nc2sc3c(c2C(N)=O)CCCC3)cc1	i
O=C(COc1ccc(Cl)cc1)NC(Cc1c[nH]c2ccccc12)C(=O)O (configuration not stated)	i
Cc1[nH]nc2c1C(c1ccc(OC(C)C)cc1)C(C#N)=C(N)O2 (configuration not stated)	i
O=C(CC1c2ccccc2CCc2ccccc21)NCCCO	i
COc1ccc(C2C(C(=O)Nc3nc4ccccc4s3)=C(C)NC3=C2C(=O)CCC3)c(OC)c1 (configuration not stated)	i
CC(C)Oc1ccc(NC(=O)c2ccc([N+](=O)[O-])cc2Cl)cc1	i
NNc1nnc2c(n1)[nH]c1ccccc12	31%*
CC1CCN(C(=O)CN2Cc3ccccc3OC(c3ccccc3F)C2)CC1 (configuration not stated)	i
NC(=O)c1ccc(NS(=O)(=O)c2cccs2)cc1	i
COc1cc(C=O)ccc1OCCCOc1ccccc1C(=O)O	i
CC(=O)c1cccc(NC(=O)O[C@@H]2CO[C@H]3[C@@H]2OC[C@@H]3NC(=S)Nc2ccccc2)c1	i
O=[N+]([O-])c1c(Nc2ccccc2)sc2ccccc12	37%*
Cc1ccc(S(=O)(=O)N=C2C=C(Nc3cccc(C(=O)O)c3)C(=O)c3ccccc32)c(C)c1	48%*
CCOC(=O)N1CCC(N2CCCC(CNS(=O)(=O)c3ccc(OC)cc3)C2)CC1 (configuration not stated)	i
Cc1ccc2cc3cc(C(=O)NC(C)C)sc3nc2c1	i
c1ccc2c(CN3CCOCC3)ccnc2c1	40%*
COc1ccc(CN2CCCCCC2)cc1	i
c1c2c(cc3sc(N4CCCC4)nc13)OCCO2	i
C(=C\c1cnc2n[nH]nc2c1)/c1ccccc1	i
COc1ccc(OC)c(NC(=O)CN(c2cccc(Cl)c2Cl)S(C)(=O)=O)c1	i
CCOC(=O)c1c(C)oc2ccc(OC(=O)c3ccccc3)cc12	i
O=C(c1cnc[nH]1)N1CCOc2c(O)cc(-c3csc4ccccc34)cc2C1	i
SMILES	ST2 IL33 inh
N#CCc1nc(-c2ccc(-c3ccccc3)cc2)cs1	i
COC(=O)C1C2C=CC3(CN(C(C)c4ccc(Br)cc4)C(=O)C13)O2 (configuration not stated)	i
COc1cccc(C2=NN(C(=O)Cc3ccc([N+](=O)[O-])cc3)C(O)(C(F)(F)F)C2)c1 (configuration not stated)	i
O=C(CCCc1ccccc1)N1CC(c2ccncc2)C1	i
Cc1ccc(-c2cc(C(=O)N(C)CCc3cnn(C)c3)cc(S(=O)(=O)N3CCOCC3)c2)s1	i
CC(C)Oc1ccc(C=NCC2(c3ccccc3)CCOCC2)cc1	i
Cc1ccc(NC(=O)CCN2C(=O)S/C(=C\c3ccccc3)C2=O)cc1	i
Cc1ncnc(N2CCC(N3CCCC(C(=O)N4CCCC4)C3)CC2)c1C (configuration not stated)	i
O=C(Cn1c(=O)n(-c2ccc(F)cc2F)c(=O)c2sccc21)OCc1ccccc1	i
Cc1ccc(S(=O)(=O)N2CCc3ccccc32)cc1C(N)=O	i
O=C(c1ccccc1C1CCNC1)N1CCc2nnc(-c3ccccc3)n2CC1 (configuration not stated)	i
Cc1ccc(SC2=C(N3CCOCC3)C(=O)N(c3cc(C)cc(C)c3)C2=O)cc1	43%*
Cc1ccc(CNC(=O)c2ccc3nc4ccsc4c(=O)n3c2)cc1	i
COc1ccc(CC(=O)Nc2ccc(I)cc2)cc1	i
CCO/N=C1\SCC(=O)N1c1cccc(Cl)c1	i
CC(=O)N1c2c(cc(Br)cc2S(=O)(=O)Nc2ccc(F)c(F)c2)CC1C (configuration not stated)	i
COc1c(Cl)cc(Cl)cc1/C=C1\N=C(c2ccccc2)OC1=O	i
COc1ccc(/C=C(\C)c2nc(C)c(-c3ccccc3)c(=O)[nH]2)cc1	i
O=C(c1cc([N+](=O)[O-])ccc1Cl)n1nnc2ccccc21	i
O=C(CS(=O)(=O)c1cn(Cc2ccccc2Cl)c2ccccc12)N1CCCC1	i
O=C(COc1cccc([N+](=O)[O-])c1)Nc1nccs1	i
CC(C)C(NS(=O)(=O)c1cccs1)C(=O)NC1CCCCCC1 (configuration not stated)	i
CCc1cccc(CC)c1NC(=O)c1ccc2c(c1)OCO2	i
Cc1nc2c(sc3cc([N+](=O)[O-])cc(Sc4ccccc4)c32)c(=O)n1C	i
COc1ccccc1Oc1c(F)c(OC)nc(OC)c1F	i
